# According to PubChem BioAssay AID1458 (National Center for Advancing Translational Sciences (NCATS), 2008):
# Hit rate of the full screen: of about 210,000 compounds, about 5,900 (2.8%) were called active. Roughly 5% stayed inconclusive and do not appear here. This is one part of a sample in which actives are shown more often than they occur. Calls come from the whole dose curve; as a rule, active = well fitted activation curve with a large enough effect; inconclusive = small, poorly fitted or top-dose-only effect; inactive = no such curve, though single readings can be large or run the other way.
# Experiment: qHTS Assay for Enhancers of SMN2 Splice Variant Expression; note: nearly all actives have a fitted effect of over 55% in size; for activity change, positive = activation: % of control where 0% means no effect
# Details: HEK293 SMN2-luciferase splicing reporter, luminescence, 30-36 h; series mostly up to 46.1 µM; activity change, positive = activation: at the top concentration
# Summary of the method: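 qHTS luciferase splicing reporter: luminescence rises when SMN2 exon 7 is included in transfected HEK293 cells. Compound exposure lasted 30-36 h at 37C, with 4.5 mM final sodium butyrate as control, followed by a ONE-Glo read.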
# Potency is the fitted concentration of half-maximal effect.
Compound,"activity change, positive = activation",Potency
COc1ccc(C(=O)Nc2ccc(CN3CCOCC3)cc2)cc1,-18% (inactive),
COc1ccc(NC(=O)CCc2nnc3n(CC(C)C)c(=O)c4ccccc4n23)cc1OC,-12.1% (inactive),
Cc1ccc(Cl)cc1N(C)C(=O)Cn1nc(Cc2cccnc2)c2ccccc2c1=O,-1.29% (inactive),
CNC(=S)N/N=C/c1ccc(OCc2ccccc2)c(Br)c1,3.28% (inactive),
O=C(Nc1cccc2cccnc12)c1cccc2c(Br)cccc12,2.49% (inactive),
CS(=O)(=O)c1sc2nc(-c3ccccc3)cc(-c3ccccc3)c2c1N,2.34% (inactive),
COc1ccc(CNC(=O)CS(=O)Cc2nc(-c3cccc(C)c3)oc2C)cc1 (stereo not given),-5.97% (inactive),
O=[N+]([O-])c1cc(C(F)(F)F)ccc1NN=C1CCCC1,5.28% (inactive),
c1ccc(CSc2nnc(-c3ccco3)c(-c3ccco3)n2)cc1,-1.17% (inactive),
Cc1cc(C)cc(NC(=O)Cc2csc(C)n2)c1,-8.87% (inactive),
O=C(Nc1ccc(Oc2ccccc2)cc1)c1ccco1,,15.8 µM (active)
Cc1ccccc1NC(=O)c1cc2c([nH]c1=O)CC(C)(C)CC2=O,14.6% (inactive),
O=S(=O)(c1ccc(C2CCCCC2)cc1)N1CCN(c2ccc(Cl)c(Cl)c2)CC1,-6.14% (inactive),
COc1cccc(-c2cc(C(=O)N3CCN(c4ccccc4OC)CC3)no2)c1,-3.29% (inactive),
O=C(NNC(=S)Nc1ccc(Br)cc1Cl)c1ccco1,,12.6 µM (active)
COc1ccc(-n2c(SCC(N)=O)nc3c(oc4ccccc43)c2=O)cc1,-12.5% (inactive),
O=C(Nc1ccc(OC(F)(F)F)cc1)c1cc2c(=O)n3ccccc3nc2s1,4.24% (inactive),
CCOC(=O)c1c(N)nn(C(=O)c2ccccc2)c1-c1ccccc1,-1.78% (inactive),
CCCCN1C(=O)c2[nH]nc(-c3ccccc3O)c2C1c1cccc(OCc2ccccc2)c1 (stereo not given),-11.7% (inactive),
CN(C)CCN=c1cc(-c2ccccc2)oc2ccc(Cl)cc12,,15.8 µM (active)
COc1cccc(-c2nnc(SCC(=O)N3CCC(C)CC3)o2)c1,9.23% (inactive),
COc1ccccc1CNC(=O)CCn1c(=O)c2ccccc2n(CC(=O)Nc2ccc(Br)cc2F)c1=O,5.14% (inactive),
COc1ccc(-c2nc3ccccc3s2)cc1NC(=O)COc1ccccc1C,8.11% (inactive),
CC(C)CC(=O)N/C(N)=N/c1nc2ccccc2s1,,11.2 µM (active)
Cc1ccc(S(=O)(=O)N(Cc2nc(-c3ccc(Cl)cc3)no2)C2CCCCC2)cc1,-9.98% (inactive),
CCOc1ccc(-n2c(C)nc3c(cnn3-c3ccc(C)cc3)c2=O)cc1,8.1% (inactive),
COc1ccc(-c2csc(NC(=O)CCCc3cccs3)n2)cc1,-8.51% (inactive),

Compound,"activity change, positive = activation",Potency
Cc1ccn(-c2cccc(-n3ccc(C)n3)n2)n1,,7.94 µM (active)
O=C(O)c1ccc(NC(=O)c2cccs2)cc1,-2.57% (inactive),
CC(C)C12CN3CC(C(C)C)(CN(C1)C3c1ccc(OCc3ccccc3)cc1)C2=O (stereo not given),1.12% (inactive),
CCS(=O)(=O)n1nc(-c2ccccc2)nc1SCc1ccccc1,,22.4 µM (active)
Cc1cc(-c2ccccc2)n2nc(-c3ccccc3)cc2n1,-3.97% (inactive),
COc1ccc2nc(NC(=O)[C@@H]3CCCN3C(=O)c3cccs3)sc2c1,2.5% (inactive),
COC(=O)c1c(NC(=O)c2cc(=O)c3c(C)cc(C)cc3o2)sc2c1CCCC2,8.45% (inactive),
Cn1c(=O)c2c(nc(SCC(=O)Nc3ccc(F)cc3)n2Cc2ccccc2)n(C)c1=O,-3.7% (inactive),
NC(=O)c1sc(-c2ccsc2)cc1N,14.9% (inactive),
O=[N+]([O-])c1ccccc1NCc1ccccc1Cl,-8.19% (inactive),
Cc1ccc(C(=O)Nc2ccc(C)c(S(=O)(=O)N(C)C)c2)s1,,12.6 µM (active)
CCn1cc(C(=O)N(C)Cc2ccccc2)c(=O)c2cc(S(=O)(=O)N3CCCCCC3)ccc21,-2.11% (inactive),
O=C(CSCc1cccs1)N1CCCC1,,12.6 µM (active)
S=C(NCc1ccco1)Nc1ccc2c(c1)OCCO2,,15.8 µM (active)
O=C(Nc1ccc2c(c1)OCO2)c1ccc(N2C(=O)c3ccccc3C2=O)cc1,-0.0472% (inactive),
Cc1ccc2nc(CNC(=O)c3ccccc3)[nH]c2c1,,11.2 µM (active)
COc1cccc(OCCOc2cccc(/C=N/n3cnnc3)c2)c1,,8.91 µM (active)
N#Cc1ccc(CSc2nnc3ccccn23)cc1,18.2% (inactive),
COc1ccc(OC)c(-c2csc(-c3c(N)c(C(=O)c4ccccc4)n4ccccc34)n2)c1,-0.921% (inactive),
CC(C)(C)NC(=O)CSc1nc(-c2ccc(F)cc2)cc(C(F)(F)F)n1,17.7% (inactive),
Cc1ccsc1CN(C(=O)c1oc2ccc(Br)cc2c1C)C1CCS(=O)(=O)C1 (stereo not given),-38.8% (inactive),
O=C(Nc1nncs1)c1ccccc1NS(=O)(=O)c1cccs1,-4.37% (inactive),
COc1ccc(Br)cc1C(=O)NC(=S)Nc1cc(-c2nc3ccccc3[nH]2)ccc1C,-3.02% [at 1.84 µM] (inactive),
COc1ccc(NC(=O)C2CCN(c3ccc(Sc4ccc(C)cc4)nn3)CC2)c(OC)c1,-15.5% (inactive),
CCc1ccc(NC2Nc3cc(C)nn3S2)cc1 (stereo not given),,11.2 µM (active)
Cc1ccc(NC(=O)Nc2ccccc2)c(Br)c1,,12.6 µM (active)
Brc1ccc(C2CC(c3ccccc3)=Nc3ccccc3N2)cc1 (stereo not given),,11.2 µM (active)

Compound,"activity change, positive = activation",Potency
COc1ccc(NC(=O)c2c(C)oc3c2CCCC3)cc1,-13.5% (inactive),
O=C(NCCc1ccccc1)c1ccc(OCCOc2ccccc2)cc1,-1.13% (inactive),
O=C(O)c1ccc(COCC(F)(F)F)cc1,-1.27% (inactive),
CC(=O)Nc1ccc(NC(=O)C(C)OC(=O)c2ccccc2C(=O)c2ccc(Cl)c([N+](=O)[O-])c2)cc1 (stereo not given),,25.1 µM (active)
COc1cccc(-c2nc(CS(=O)(=O)CC(=O)NCCc3ccc(OC)c(OC)c3)c(C)o2)c1,-49.1% (inactive),
CCOC(=O)c1cc2c(=O)n3ccccc3nc2n(CC2CCCO2)c1=NC(=O)c1ccccc1F (stereo not given),10.2% (inactive),
Cc1ccc2oc(C(=O)Nc3ccc(S(=O)(=O)N4CCCCCC4)cc3)cc(=O)c2c1,5.39% (inactive),
CO[C@@]12[C@@H](COC(N)=O)C3=C(C(=O)C(C)=C(N)C3=O)N1C[C@@H]1N[C@@H]12,-77.1% (inactive),
CC(c1ccco1)N(C(=O)Nc1ccccc1)C1CCCCC1 (stereo not given),1.7% (inactive),
Cc1ccccc1CNC(=O)Cn1c(C)c2cnn(-c3ccccc3)c(=O)c2c1C,8.24% (inactive),
CCc1nn(CC(=O)N2CCN(c3cc(C)ccc3C)CC2)c(=O)c2cc3occc3n12,2.38% (inactive),
Cc1cc(C)cc(OCC(=O)Nc2ccc(S(=O)(=O)Nc3ccccn3)cc2)c1,-4.75% (inactive),
CCOC(=O)N1CCC(NC(=O)c2ccc3nc(N4CCOCC4)sc3c2)CC1,-24.2% (inactive),
Cc1cc(=O)oc(C)c1C(=O)N1CCCCC1,-19% (inactive),
O=C(C(=O)N1CCc2ccccc2C1)N1CCc2ccccc2C1,10.9% (inactive),
C=CCNc1cnn(-c2ccc(C)cc2)c(=O)c1Cl,,11.2 µM (active)
O=C(NC1CC1)c1cccc(Br)c1,-9.53% (inactive),
O=C(NCCc1ccccc1)c1ccc(NC2=NC3CS(=O)(=O)CC3S2)cc1 (stereo not given),-12.9% (inactive),
CC(C)=CCN1CCC2(CCc3ccccc32)CC1,-7.89% (inactive),
COc1ccc(Cn2c(=O)n(-c3ccccc3C)c(=O)c3c4c(sc32)CN(C(C)=O)CC4)cc1,8.31% (inactive),
CCOC(=O)c1cc(NC(=O)c2cccnc2)cc(C(=O)OCC)c1,12.2% (inactive),
O=C(O)c1ccc(N=NN2CCOCC2)cc1,-3.34% [at 1.84 µM] (inactive),
O=C(Nc1cccnc1)c1ccc2c(c1)OCO2,27.6% (inactive),
CCCn1c(C)cc(/C=C(\C#N)C(=O)OCC(=O)Nc2cc(OC)c(OC)c(OC)c2)c1C,,14.1 µM (active)
COc1ccccc1OCc1nc2ccccc2s1,,3.16 µM (active)
COCCn1c(CCC(=O)Nc2cc(C)ccc2C)nc2cccnc21,7.93% (inactive),
O=c1c2cccnc2n(Cc2cccc(F)c2)c(=O)n1Cc1ccccc1Cl,2.72% (inactive),

Compound,"activity change, positive = activation",Potency
Cc1noc(NS(=O)(=O)c2ccc(N/C=C/C(=O)c3ccccc3)cc2)c1C,20.6% (inactive),
NC(=NC(=O)c1ccccc1)N1CCOCC1,8.74% (inactive),
CN(c1ccccc1)S(=O)(=O)c1ccc(Cl)c(C(=O)NCCc2c[nH]c3ccccc23)c1,-16.4% (inactive),
O=C(Cn1c(-c2cncs2)nc2ccccc21)NC1CCCC1,-7.74% (inactive),
CC(C)NC(=O)c1nn(-c2ccccc2F)nc1CO,-25.4% (inactive),
Cc1nn(-c2nc(-c3ccccc3)cc(C(F)(F)F)n2)c(C)c1Cl,-3.6% (inactive),
Cc1ccc(F)cc1NC(=O)c1ccc2c(c1)OCO2,-18.3% (inactive),
Cc1ccc(C(=O)COc2cccc(NC(=O)c3ccco3)c2)cc1,-40.6% (inactive),
Oc1ccccc1-c1nc(/C=C/c2ccc(F)cc2)no1,3.13% (inactive),
Cc1ccccc1Nc1nnc(SCC(=O)c2cc3ccccc3o2)s1,-3.61% (inactive),
CC(C)(C)c1cnnn1-c1ccc([N+](=O)[O-])cc1,3.09% (inactive),
O=C(NCCC1=CCCCC1)c1ccc(Cl)c([N+](=O)[O-])c1,9.41% (inactive),
CCOc1cccc(C(=O)Nc2nnc(-c3cccs3)s2)c1,,12.6 µM (active)
CC(=O)Nc1ccc(C(=O)Nc2nc(-c3cc(C)n(Cc4ccccc4)c3C)cs2)cc1,-33.5% (inactive),
c1ccc(Nc2nc(-c3ccncc3)cs2)nc1,,12.6 µM (active)
Cc1nc(SCC(=O)N2CCN(c3ccccc3)CC2)[nH]c(=O)c1C,7.64% (inactive),
CCOc1ccc(NC(=O)CC2C(=O)N(c3cccc(OC)c3)C(=O)N2C2CCCCC2)cc1 (stereo not given),-1.25% (inactive),
Cc1cc(C)cc(NC(=O)Cn2c(=O)c3ccccc3n3nncc23)c1,7.67% (inactive),
O=C(Cn1nc(C(F)(F)F)c2c1CCCC2)Nc1ccc(Cl)cc1,-4.3% (inactive),
CCC1=Nc2cc(C(=O)NCC(C)c3ccccc3)ccc2Sc2ccc(C)cc21 (stereo not given),-29.9% (inactive),
Cc1ccc(C(=O)NCCNC(=O)c2ccccc2)cc1,6.08% (inactive),
CC(C)C(=O)Nc1ccc(C(=O)NNC(=O)c2cccs2)cc1,15.1% (inactive),
CC(C)(C)NC(=O)NC(=O)COC(=O)Cc1ccc(Cl)cc1Cl,9.02% (inactive),
CN(c1ccc(C(=O)NCCC2=CCCCC2)cc1)S(C)(=O)=O,,11.2 µM (active)
